Compound activity as filed in PubChem.
TRPV1 ag: agonists of human vanilloid receptor 1 (TRPV1); Q8NER1; TRPV1-expressing cells, Fluo-8 calcium influx, agonist mode; activation, % at 8.33 µM; 0.19% of 320,000 active; in the data active = activation above about 80%; inconclusive = between about 30% and that limit; also: 0% is about no effect
Target sequence (Q8NER1 whole entry, looked up): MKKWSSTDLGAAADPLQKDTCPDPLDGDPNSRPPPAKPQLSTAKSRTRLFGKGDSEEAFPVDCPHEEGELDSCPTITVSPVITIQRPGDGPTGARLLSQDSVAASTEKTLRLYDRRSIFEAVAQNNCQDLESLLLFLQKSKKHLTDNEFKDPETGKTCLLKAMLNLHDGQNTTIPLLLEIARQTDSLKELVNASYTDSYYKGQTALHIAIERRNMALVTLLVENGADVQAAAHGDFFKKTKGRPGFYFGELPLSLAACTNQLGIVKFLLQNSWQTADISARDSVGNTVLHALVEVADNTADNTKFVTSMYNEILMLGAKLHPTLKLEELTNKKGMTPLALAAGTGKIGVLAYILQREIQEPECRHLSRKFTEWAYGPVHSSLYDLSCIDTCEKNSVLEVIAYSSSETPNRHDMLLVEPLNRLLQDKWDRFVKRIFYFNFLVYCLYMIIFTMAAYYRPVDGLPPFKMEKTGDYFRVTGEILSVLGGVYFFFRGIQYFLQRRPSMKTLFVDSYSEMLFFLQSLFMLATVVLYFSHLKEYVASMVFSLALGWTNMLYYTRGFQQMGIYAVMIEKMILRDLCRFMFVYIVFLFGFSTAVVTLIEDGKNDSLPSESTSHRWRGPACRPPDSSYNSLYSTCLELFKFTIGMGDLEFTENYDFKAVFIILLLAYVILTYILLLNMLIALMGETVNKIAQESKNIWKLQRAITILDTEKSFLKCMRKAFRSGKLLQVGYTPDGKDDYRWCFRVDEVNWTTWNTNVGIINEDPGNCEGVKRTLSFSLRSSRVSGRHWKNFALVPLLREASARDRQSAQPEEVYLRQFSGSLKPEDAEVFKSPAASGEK
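Cells expressing TRPV1 were dye-loaded with Fluo-8 and read kinetically: 10 s baseline, 3 min after compound (agonist portion), then 2 min after EC20 capsaicin (allosteric enhancer portion). Calcium-bound dye fluorescence at 480/520 nm.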
TRPV1 PAM: potentiators of human vanilloid receptor 1 (TRPV1); Q8NER1; TRPV1-expressing cells, Fluo-8 calcium influx, capsaicin EC20 potentiation; potentiation, % at 8.33 µM; 0.02% of 320,000 active; AID 540277; in the data active = potentiation above about 80%; inconclusive = between about 30% and that limit; also: 0% is about no effect
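TRPV1-expressing cells were cultured overnight at 35.5C and loaded with Fluo-8 calcium dye for 40 to 90 min at room temperature. After a 10 s baseline, compound was added and calcium influx was read kinetically for 3 min (ex 480/em 520 nm).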
Menin MLL FP FL: menin-MLL binding inhibition, fluorescein peptide. Fluorescence polarization, fluorescein-MLL peptide displacement from menin. 290,000 tested, under 10 active. AID 1766. FP activity change, % at 61.4 µM; active = well fitted curve in the direction sought with a large enough effect in the polarisation, not every such curve was filed as active; inconclusive = small, poorly fitted or top-dose-only effect, or effect the other way, or a change in a side signal; inactive = no such curve, though single readings can be large or run the other way; the % refers to the polarisation; also: % of control where 0% means no effect
MLL CXXC-DNA inh: blocks binding of human MLL CXXC domain to DNA. 0.037% of 290,000 active. Potency, µM (top dose mostly 115 µM), without a hit: at the top dose activity change, negative = inhibition, actives largely listed as inhibitors. Q03164. MLL-CXXC / FITC-HOXA9 DNA fluorescence polarization; active = well fitted inhibition curve with a large enough effect in the polarisation, with a control signal flat, not every such curve was filed as active; inconclusive = small, poorly fitted or top-dose-only effect, or effect the other way, or a change in a side signal; inactive = no such curve, though single readings can be large or run the other way; the % refers to the polarisation; also: potency is read from the fitted curve at half-maximal effect
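Purified MLL-CXXC (added from a 7 uM solution) was preincubated 5 min at ambient with pinned compounds in 50 mM Tris-HCl pH 7.5, 50 mM NaCl, 1 mM DTT, 0.05% BSA. Fluorescein-labeled HOX-A9 DNA (50 nM solution) followed, 30 min, then polarization read.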
Menin-MLL TR inh: displaces Texas Red mutant MLL peptide from human menin; Menin + Texas Red MLL mutant peptide, fluorescence polarization; Potency, µM (titrated, usually from 61.6 µM), without a hit: at the top dose FP activity change, negative = inhibition, usual class: inhibitors; 0.23% of 270,000 active; active = well fitted inhibition curve with a large enough effect in the polarisation, with a control signal flat, not every such curve was filed as active; inconclusive = small, poorly fitted or top-dose-only effect, or effect the other way, or a change in a side signal; inactive = no such curve, though single readings can be large or run the other way; the % refers to the polarisation; also: potency is read from the fitted curve at half-maximal effect; % of control where 0% means no effect
* = called active by the depositor; [ ] = remark or other dose. A selection: hits, their analogues and other compounds. The true share with any hit is near 0.32%.

O=c1c2[nH]c3ccccc3c2ncn1CCC1=CCCCC1 was read as TRPV1 ag 1, TRPV1 PAM 6, Menin MLL FP FL -2, MLL CXXC-DNA inh -4% and Menin-MLL TR inh 15%.
For O=C(Cc1ccccc1F)Nc1nc(-c2ccc(F)c(F)c2)cs1 the results were TRPV1 ag inconclusive, TRPV1 PAM -10, Menin MLL FP FL 3, MLL CXXC-DNA inh 7% and Menin-MLL TR inh 88%.
For CN(C)/C=N/c1c(C#N)cnn1-c1ccc(F)c(Cl)c1 the results were Menin MLL FP FL 5 and Menin-MLL TR inh 19%.
Screening CCCCS(=O)(=O)N1C2=NC(C(=O)OC)=C(C(=O)OC)[C@@H]3Nc4ccccc4[C@]23C[C@H]1C(=O)OC returned Menin MLL FP FL 7[11.7 µM] and Menin-MLL TR inh -8%[11.7 µM].
`O=C(c1ccc(-n2c(SCc3cccc(F)c3)nc3ccccc3c2=O)cc1)N1CCOCC1` gave TRPV1 ag 87*, TRPV1 PAM -9, Menin MLL FP FL 8, MLL CXXC-DNA inh 5% and Menin-MLL TR inh -18%.
Screening Cc1csc(NC(=O)CSc2nnc(NC(=O)COc3ccccc3)s2)n1 returned TRPV1 ag -3, TRPV1 PAM 3, Menin MLL FP FL 3, MLL CXXC-DNA inh 8% and Menin-MLL TR inh 40µM*.
O=C(Cc1ccc(F)cc1)Nc1nc(-c2ccc(F)cc2)cs1 was read as TRPV1 ag 104*, TRPV1 PAM -31, Menin MLL FP FL 5, MLL CXXC-DNA inh 43% and Menin-MLL TR inh -6%.
Screening CCC(=Nc1ccccc1)C1=C(O)CC(C)(C)CC1=O returned TRPV1 ag 9, TRPV1 PAM 105*, Menin MLL FP FL -3, MLL CXXC-DNA inh 3% and Menin-MLL TR inh 1%.
Screening CSCC[C@H](NC(=O)CN)C(=O)N[C@@H](CC(=O)O)C(=O)N[C@@H](CO)C(=O)N[C@@H](CC(C)C)C(=O)N[C@@H](C)C(=O)N[C@@H](Cc1ccccc1)C(=O)N[C@@H](CO)C(=O)NCC(=O)NCC(=O)N[C@@H](CC(C)C)C(N)=O returned Menin MLL FP FL 4 and Menin-MLL TR inh 0%.
COc1ccccc1COCC(O)CNCCc1ccc(C(F)(F)F)cc1 (configuration not stated) was read as TRPV1 ag 22, TRPV1 PAM -12, Menin MLL FP FL -7, MLL CXXC-DNA inh 13% and Menin-MLL TR inh 22µM*.
COc1ccc(-c2nc(-c3ccccc3)c(NC(C)C)o2)cc1 was read as Menin MLL FP FL -1 and Menin-MLL TR inh -5%.
Screening CC[C@H](C)[C@H](NC(=O)[C@H](N)Cc1ccc(O)cc1)C(=O)N[C@@H](CC(N)=O)C(=O)N[C@@H](CC(C)C)C(=O)N[C@H](C(=O)N[C@@H](C(=O)N[C@@H](CCCN=C(N)N)C(=O)N[C@@H](CCC(N)=O)C(=O)N[C@@H](CCCN=C(N)N)C(=O)N[C@H](Cc1ccc(O)cc1)C(N)=O)[C@@H](C)O)[C@@H](C)CC returned Menin MLL FP FL -9 and Menin-MLL TR inh -6%.
`C(C#CCCCCCCCCC[n+]1ccccc1)#CCCCCCCCCC[n+]1ccccc1` gave TRPV1 ag -1, TRPV1 PAM 15, Menin MLL FP FL -7, MLL CXXC-DNA inh 15% and Menin-MLL TR inh 32µM*.
For C[C@H](NC(=O)[C@@H](Cc1c[nH]c2ccccc12)NC(=O)[C@@H](N)Cc1cnc[nH]1)C(=O)N[C@@H](Cc1c[nH]c2ccccc12)C(=O)N[C@H](Cc1ccccc1)C(=O)N[C@@H](CCCCN)C(N)=O the results were Menin MLL FP FL 2 and Menin-MLL TR inh 3%.
For CC(C)(C)c1ccc2c(S(=O)(=O)O)c(C(C)(C)C)ccc2c1 the results were Menin MLL FP FL 5, MLL CXXC-DNA inh 7% and Menin-MLL TR inh 22%.
`O=C(Nc1cccc([N+](=O)[O-])c1)N1CCN(c2ccccc2)CC1` gave TRPV1 ag 100*, TRPV1 PAM -17, Menin MLL FP FL 1, MLL CXXC-DNA inh inconclusive and Menin-MLL TR inh inconclusive.
Screening O=C(Nc1ccccn1)c1cccc(S(=O)(=O)N2CCOCC2)c1 returned TRPV1 ag 9, TRPV1 PAM 9, Menin MLL FP FL 0, MLL CXXC-DNA inh 0% and Menin-MLL TR inh -8%.
